In PubChem BioAssay AID504832 (National Center for Advancing Translational Sciences (NCATS), 2011):
Hit rate of the full screen: of about 310,000 compounds, about 18,000 (5.8%) were called active. Another 22% or so got no clear call; they are omitted. The sample as a whole holds a higher share of actives than the screen did. Values without a mark were called inactive. The call rests on the fitted dose curve; in most records, active means well fitted inhibition curve with a large enough effect; inconclusive means small, poorly fitted or top-dose-only effect, or another doubt; inactive means no such curve, though single readings can be large or run the other way.

assay: Primary qHTS for delayed death inhibitors of the malarial parasite plastid, 48 hour incubation; conditions: P. falciparum luciferase growth in erythrocytes; series mostly up to 28.7 µM; activity change, negative = inhibition: at the top concentration
How it was run: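 Luciferase-expressing P. falciparum in infected erythrocytes (2% hematocrit, 0.1% parasitemia final) in RPMI 1640/0.5% Albumax were exposed to compound for 48 hours at 37 C, 5% CO2; growth read as luminescence.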
On the % scale 0 is the no-effect control and ±100 the full control effect; potency means the concentration at half of the fitted maximal effect.

| Structure (SMILES) | activity change, negative = inhibition | Potency |
| --- | --- | --- |
| Cc1ccc(S(=O)(=O)N2CCN(C(=O)COC(=O)c3c(C)cc(C)cc3C)CC2)c(C)c1 | – | 14.7 µM (active) |
| Cc1ccc(C2Nc3ccccc3C(=O)N2CCN2CCNC2=O)cc1 (centres undefined) | -5.97% | – |
| O=C1CC[C@H](O)CCN1[C@H](CSc1ccc(Br)cc1)Cc1ccccc1 | -4.11% | – |
| Cc1cc(C)n2nc(CNS(=O)(=O)c3c(F)c(F)c(F)c(F)c3F)nc2n1 | 0% | – |
| CC(Oc1ccc(Br)cc1)C(=O)NC1CCCCCC1 (centres undefined) | 2.7% | – |
| CC(=O)O[C@H]1CC[C@@]2(C)[C@@H](CC[C@@H]3[C@@H]2CC[C@]2(C)[C@@H](C(C)(C)O)C[C@@H]32)C1 | -8.46% | – |
| CCOC(=O)c1cnc(-c2ccccc2)nc1Oc1ccc(C)cc1 | – | 3.29 µM (active) |
| COCCCn1c(Cc2csc(Nc3cccc(Cl)c3)n2)nnc1SCC(=O)OC1CCCCC1 | – | 8.28 µM (active) |
| COc1ccc([C@@H]2[C@@H]3C(=O)N(C(C)(C)C)C(=O)[C@@H]3[C@]3(Cc4ccccc4)C(=O)N(c4cccc(Br)c4)C(=O)N23)cc1 | – | 2.62 µM (active) |
| CN(C)CC/C=C1\c2ccccc2CSc2ccccc21 | – | 10.4 µM (active) |
| CSCCC(NC(=O)c1ccc(Cl)cc1Cl)C(=O)NNC(=O)c1csc(N2CCOCC2)n1 (centres undefined) | 6.42% | – |
| O=C(CNC(=O)c1ccc(Br)o1)NCC1CCCO1 (centres undefined) | 24.5% | – |
| CCOC(=O)CNc1nc(Cl)nc(Nc2ccc(OC)cc2OC)n1 | 122% | – |
| O=CN1CCN(C(=O)c2ccc3c(c2)OCO3)CC1 | 12.7% | – |
| Cc1ccc(C(=O)NCC(=O)NCc2cc(=O)n(C)c(=O)n2C)cc1 | 20.1% | – |
| CCCCN1C(=O)C(C)=C(C)C1OCCc1ccc(OC)c(OC)c1 (centres undefined) | 12.2% | – |
| O=C(NC1CCN(Cc2ccccc2)CC1)c1c(F)cccc1F | -5.58% | – |
| O=c1c2ccccc2nc(CSc2nnnn2-c2ccccc2)n1-c1ccccc1 | 21.2% | – |
| O=C(Cc1ccc(-c2ccccc2)cc1)NC(c1ccccc1)c1ccccc1 | – | 13.1 µM (active) |
| CC(=O)Nc1ccc(NC(=O)C(C)OC(=O)C2CC(=O)N(CCc3ccccc3)C2)cc1 (centres undefined) | -8.33% | – |
| O=C(COC(=O)/C=C/c1cccs1)NC1CCCCC1 | 5.56% | – |
| O=C1CC2(CCN(C(=O)COc3ccc(F)cc3)CC2)Oc2ccccc21 | -9.25% | – |
| O=C(CCCn1c(=O)[nH]c2cc(Cl)ccc2c1=O)NCCN1CCN(c2ccccc2)CC1 | 6.68% | – |
| Cc1ccccc1CN1CCN(CC(=O)NCc2ccccn2)C1=O | 5.04% | – |
| C(=N\N1CCN(c2ccccn2)CC1)/C1=C(N2CCOCC2)C(=C/c2ccccc2)/CC1 | – | 10.4 µM (active) |

| Structure (SMILES) | activity change, negative = inhibition | Potency |
| --- | --- | --- |
| Cc1ccc2nc(N3C(=O)C(O)=C(C(=O)c4ccco4)C3c3cccc(O)c3)sc2c1 (centres undefined) | 93% | – |
| COc1ccccc1NC(=O)c1cc(Cl)nc2ccccc12 | -7.46% | – |
| CNS(=O)(=O)c1ccc(NC(=O)C2CC(=O)N(c3ccc(Cl)cc3)C2)cc1 (centres undefined) | -7.43% | – |
| CCCn1c(=N)n(CC(=O)c2ccc(Cl)c(Cl)c2)c2ccccc21 | – | 7.38 µM (active) |
| Cc1cnc(NC(=O)c2ccc(Cl)nc2)s1 | -10.1% | – |
| COc1cccc(-n2cc(C(=O)O)c3ccccc3c2=O)c1 | -2.63% | – |
| CN1CCN(CCNC(=O)Nc2ccccc2[N+](=O)[O-])CC1 | -5.7% [at 0.00184 µM] | – |
| CC(C)N(Cc1nnc(-c2ccc(Cl)cc2)o1)C(=O)C1=COCCO1 | -5.65% | – |
| COC(=O)c1c(NC(=O)C2CC(C)=C(C)CC2C(=O)O)sc2c1CCCCC2 (centres undefined) | 1.83% | – |
| CC1CN(S(=O)(=O)c2cccc(C(F)(F)F)c2)CN1C(=O)N1CCOCC1 (centres undefined) | 29% | – |
| CSc1ncnc2sc(C)c(C)c12 | -21.6% | – |
| CCc1ccccc1NC(=S)Nc1cc(OC)c(NC(=O)C(C)C)cc1OC | -5.66% | – |
| CCc1ccccc1S(=O)(=O)Cc1ccc(C(=O)NCCc2ccccc2)o1 | -4.64% | – |
| CCOc1ccccc1NS(=O)(=O)c1c[nH]c(C(=O)OC)c1 | 49.8% | – |
| COc1ccc2ccccc2c1/C=N/NC(=O)c1cc(C)[nH]n1 | 5.24% | – |
| COc1ccccc1CCNS(=O)(=O)c1cn(C)nc1C | -12.3% | – |
| NS(=O)(=O)c1ccc(N=Nc2c(O)[nH]c3ccc(Br)cc23)cc1 | -18.2% | – |
| Cc1ccccc1NC(=O)CCNS(=O)(=O)c1ccc2[nH]c(=O)oc2c1 | – | inactive |
| O=C(CN(C(=O)c1nsc(Cl)c1Cl)c1cccc(F)c1)NC1CCCC1 | 2.6% | – |
| COC(=O)c1ccc(NC(=O)CSc2nnc(C3CC3)n2C)cc1 | -5.32% | – |
| CCOC(=O)c1sc(=NC(=O)c2ccc(Br)cc2)n(C)c1C | 40.3% | – |
| COCCN(C(=O)CCC(=O)Nc1nccs1)C(C(=O)NCCC(C)C)c1ccc(F)cc1 (centres undefined) | -3.76% | – |
| CC(C)C(=O)NCC(c1cccs1)S(=O)(=O)c1ccc(F)cc1 (centres undefined) | 4.58% | – |
| COc1ccc(C)cc1NC(=O)NCCCCc1ccccc1 | – | 14.7 µM (active) |
| CCC(C)c1ccccc1N1CC(C(=O)N2CCN(S(=O)(=O)c3ccc(F)cc3)CC2)CC1=O (centres undefined) | – | 10.4 µM (active) |

| Structure (SMILES) | activity change, negative = inhibition | Potency |
| --- | --- | --- |
| CCCOc1ccc(/C=N/NC(=O)C2CC2)c(OCCC)c1 | – | 11.7 µM (active) |
| COc1ccc(N2CCN(C(=O)c3ccc(N4CCCCS4(=O)=O)cc3)CC2)cc1 | -9.38% | – |
| COC(=O)c1c(NC(=O)COc2ccc(Cl)cc2Cl)sc2c1CC(C)(C)NC2(C)C | – | 8.28 µM (active) |
| CCCc1ccc(C(=O)COC(=O)CN2C(=O)NC3(CCCCC3C)C2=O)cc1 (centres undefined) | -24.2% | – |
| CC1(C)CC(N2CCN(C(c3ccccc3)c3ccccc3)CC2)=CC(=[N+]2CCCCC2)C1 | – | 0.415 µM (active) |
| NC(=O)c1ccc(CN2CCC(Cc3ccccc3)CC2)cc1 | 5.35% | – |
| CSc1ccccc1-c1nnc(-c2ccc(Cl)cc2)o1 | 57.1% | – |
| COc1ccc2c3c(c(=O)oc2c1)C1O[C@](CCCCN2C(=O)c4ccccc4C2=O)(Cc2c1ccc1ccccc21)O3 | 44.1% [at 5.75 µM] | – |
| O=S(=O)(Nc1ccccc1Cl)c1cccc2nsnc12 | -17% | – |
| CC1(c2nnc(Cc3ccccc3)o2)CC(c2ccccc2F)=NO1 (centres undefined) | 5.51% | – |
| Cc1ccc(S(=O)(=O)NCC(=O)N(CC(=O)NCC2CCCO2)c2cccc(F)c2)cc1 (centres undefined) | 1.59% | – |
| Cn1c(SCc2ccc(F)cc2)nnc1-c1ccncc1 | -20.5% | – |
| Cc1nnc(SCC(=O)N2CCN(c3ccccc3)CC2)n1-c1ccccc1 | -0.135% | – |
| CCOC(=O)c1c(C)nc(-c2ccccc2)nc1NC(=O)C(C)C | 176% | – |
| COc1ccc(/C=C/C(=O)OCC(=O)NCc2cccs2)cc1OC | 9.68% | – |
| NNC(=O)c1ccc(Cl)cc1Cl | 10.5% | – |
| O=C(NCCC1CCCCN1S(=O)(=O)c1cccs1)C(=O)Nc1ccc(F)cc1F (centres undefined) | 5.8% | – |
| O=S(=O)(c1ccc(-c2ccno2)s1)N1CCCCC1 | 3.71% | – |
| Cc1ccc(CNC(=O)CSc2nnc3c(n2)[nH]c2ccc(F)cc23)cc1 | 1.4% | – |
| COC(=O)c1ccc(CSc2ccc(S(=O)(=O)N3CCCCC3)cn2)cc1 | -17.8% | – |
| COc1ccc(CNS(=O)(=O)c2ccc(NC(=O)N3CCCCC3)cc2)cc1 | -5.79% | – |
| COc1cc(Cl)c(C)cc1NC(=O)CN1CCCCCC1 | 3.43% | – |
| O=C(CCNC(=O)C1CCN(S(=O)(=O)c2ccccc2)CC1)NC1CC1 | 14.5% | – |
| CN(C)c1cc[n+](Cc2ccccc2)cc1 | – | 0.928 µM (active) |
| Oc1c(CN2CCN(c3ccc(F)cc3)CC2)cc(Cl)c2cccnc12 | – | 1.85 µM (active) |

| Structure (SMILES) | activity change, negative = inhibition | Potency |
| --- | --- | --- |
| CN(C)CC(O)COc1ccc(C(C)(C)c2ccc(OCC(O)CN(C)C)cc2)cc1 (centres undefined) | – | 5.86 µM (active) |
| CCOC(=O)C1CCN(S(=O)(=O)c2c(C)noc2C)CC1 | 24.2% | – |
| Cc1ccc(C(=O)N2CCC(n3nccc3NC(=O)Nc3cccc(F)c3)CC2)cn1 | 7.73% | – |
| CC(Nc1nc(N2CCCC2)nc2ccccc12)c1ccccc1 (centres undefined) | – | 3.7 µM (active) |
| Cc1cccc(/C=N/NC(=O)CNc2cccc3ccccc23)n1 | 26.1% | – |
| COCCCn1c(SCC(=O)NC2CCCC2)nnc1-c1ccccc1 | 0.923% | – |
| COc1cccc(NS(=O)(=O)c2ccc(-c3coc(C)n3)cc2)c1 | 43% | – |
| COc1ccc(CNc2ncnc3ccccc23)cc1 | -8.38% | – |
| COc1cccc(NC(=O)c2nn(-c3ccc(OC)cc3OC)c(=O)c3ccccc23)c1 | 21.4% | – |
| CCC(C)Sc1nc2c(cnn2-c2ccc(F)cc2)c(=O)[nH]1 (centres undefined) | 18.2% | – |
| COC(=O)c1cc(S(=O)(=O)Nc2ccc(C)c(F)c2)c[nH]1 | -8.22% | – |
| C/C(=N\NC(=O)Cc1ccc(Cl)cc1)c1ccccn1 | – | 1.47 µM (active) |
| CCCCNC(=O)CN1C(=O)NC(Cc2ccccc2)(Cc2ccccc2)C1=O | -9.93% | – |
| CSc1ccc(-c2c(C#N)c(N)nc3c2c(C)nn3-c2ccccc2)cc1 | – | 1.47 µM (active) |
| O=C(CCCC(=O)N1CCN(c2cccc(Cl)c2)CC1)c1ccccc1 | -4.33% | – |
| CCN1CCCC1CNc1ncnc2c1[nH]c1ccc(F)cc12 (centres undefined) | – | 2.33 µM (active) |
| O=S(=O)(O)Oc1c[nH]c2ccccc12 | – | 7.38 µM (active) |
| Cc1cc(C(F)F)nn1CC(=O)NC1CCCCCC1 | 10.4% | – |
| Cc1nc(C)c(-c2nnc(-c3cccc(S(=O)(=O)N(C)C)c3)o2)cc1C(=O)NN | 7.9% | – |
| CCc1nn(CCCC(=O)NCc2ccc(C)cc2)c(=O)c2cc3occc3n12 | 0% | – |
| CC(OC(=O)c1ccc(-n2cnnn2)cc1)C(=O)NCc1ccccc1 (centres undefined) | -13.8% | – |
| O=C(CNC(=O)c1ccccc1Br)NNC(=O)c1cccs1 | 0% | – |
| Cc1ccc(NC(=S)NC2CCCC2)cc1 | 43.2% | – |
| O=C(c1cccc(S(=O)(=O)N2CCOCC2)c1)N1CCOCC1 | 3.35% | – |
